The term AC50 denotes the concentration giving half of the maximal activity seen.

For test [1] the following is noted: Ebola virus entry assay, reporter ratio channel; Channel type: primary.
For test [2] the following is noted: Ebola virus entry assay, blue channel (ratio component).
Test [3] in a line: qHTS assay for measurement of the activity of small molecule inhibitors on Zika virus induced Caspase-3 activity in human iPSC derived neural progenitor cells (hNPCs) (AID 1224857; active = well fitted inhibition curve with a large enough effect; also: nearly all actives have a fitted effect of over 65% in size). The following applies: hNPCs ZIKV-induced caspase-3/7, Caspase-Glo luminescence, 6 h; series mostly up to 45.7 µM. An outline of the steps:
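Cells were plated at 350 per well and grown 16 to 20 hours. Compound pretreatment lasted one hour, after which ZIKV (2 FFU/cell) was added for 6 hours. Percent inhibition was normalized between uninfected and infected controls.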

Test [4] can be described thus: qHTS assay for measurement of the activity of small molecule inhibitors on Zika virus induced Caspase-3 activity in human astrocytoma cells (AID 1224859; active = well fitted inhibition curve with a large enough effect). The following applies: SNB-19 ZIKV-induced caspase-3/7, luminescence, 6 h; series mostly up to 45.7 µM. An outline of the steps: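 Percent inhibition of virus-induced caspase-3/7 signal is calculated against uninfected and ZIKV-infected control cells. Cells are SNB-19, infected at 2 FFU/cell for 6 h after 1 h compound exposure.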
A general note: In qHTS, concentration-response curves come from the screen itself.

The nature of test [5]: Immunotoxin (HA22) sensitization/mitigation study. Vehicle arm (PBS) (AID 1159510). Also: potency is read from the fitted curve at half-maximal effect. The following applies: cancer cells viability with PBS vehicle (HA22 study); series mostly up to 46.1 µM.

Inconclusive results are not listed. For some of these results: Entries with a potency or affinity are not part of this list. The source made the active and inactive calls. Unless noted, no rule for the calls is given here.

Take `CC(C)Oc1cccc(NC(=O)c2ccccc2C(F)(F)F)c1`: the outcome in test [1] and in test [2] was inactive. Also, the Potency entry in test [3] and in test [4] was “inactive” throughout.
Turning to `COC(=O)c1cncn1C(C)c1ccccc1` (stereo not given), the outcome in test [1] and in test [2] was inactive. Besides, the Potency entry in test [3] and in test [4] was “inactive” each time.
Turning to `O=[N+]([O-])c1c(Cl)c(Cl)cc(Cl)c1Cl`, the result in test [1] and in test [2] was inactive. In addition, the Potency entry in test [3] and in test [4] was “inactive” in each case.
`CCC1(CCC(C)C)C(=O)NC(=O)NC1=O`: the result in test [1] and in test [2] was inactive. Besides, the Potency result in test [3] is “inactive”.
As to `Oc1ccc2c3c1O[C@H]1[C@@H](O)C=C[C@H]4[C@@H](C2)NCC[C@@]341`, the result in test [1] and in test [2] was inactive. In addition, the Potency entry in test [3] and in test [4] was “inactive” each time.
Regarding `O=C(O)c1cc(Oc2ccc(C(F)(F)F)cc2Cl)ccc1[N+](=O)[O-]`, the outcome in test [1] and in test [2] was inactive. Also, the Potency result in test [3] and in test [4] was “inactive” each time.
With `C1CCC(NC2CCCCC2)CC1`, the result in test [1] and in test [2] was inactive. The Potency result in test [3] and in test [4] was “inactive” in each case.
Regarding `Fc1cc(Br)ccc1CBr`, the result in test [1] and in test [2] was inactive. In addition, the Potency entry in test [3] was “inactive”.
As to `Nc1ccc(Cl)cc1N`, in test [1], the concentration at half-maximal activity (AC50) is 35.5 µM (active). For the same compound, the result in test [2] was inactive. Also, the Potency entry in test [3] and in test [4] was “inactive” in each case.
In the case of `CCOCCOC(C)=O`, the outcome in test [1] and in test [2] was inactive. In addition, the Potency result in test [3] and in test [4] was “inactive” each time.
Regarding `CS(=O)(=O)c1ccc(C(=O)C2C(=O)CCCC2=O)c([N+](=O)[O-])c1`, the outcome in test [1] and in test [2] was inactive. Moreover, the Potency entry in test [3] and in test [4] was “inactive” each time.
For the compound `CCO/N=C(\CC)C1=C(O)CC(c2c(C)cc(C)cc2C)CC1=O` (stereo not given), the result in test [1] and in test [2] was inactive. For the same compound, the Potency result in test [3] and in test [4] was “inactive” in each case.
For the compound `CCCCOC(=O)c1ccccc1C(=O)OCc1ccccc1`, the result in test [1] and in test [2] was inactive. The Potency entry in test [3] and in test [4] was “inactive” throughout.
For `O=C1C(I)=CC(=C(c2cc(I)c(O)c(I)c2)c2ccccc2C(=O)O)C=C1I`, the outcome in test [1] and in test [2] was inactive. Further, the Potency result in test [3] and in test [4] was “inactive” each time.
`Cc1cc(O)ccc1Cl`: the outcome in test [1] and in test [2] was inactive. Besides, the Potency entry in test [3] was “inactive”.
On to `Cc1ccc(Cl)c(O)c1`, for which the outcome in test [1] and in test [2] was inactive. For the same compound, in test [3], the Potency result was “inactive”.
In the case of `CC(C)(C)C(O)C(Oc1ccc(Cl)cc1)n1cncn1` (stereo not given), the outcome in test [1] and in test [2] was inactive. The Potency entry in test [3] and in test [4] was “inactive” in each case.
With `O=C(O)COc1nc(Cl)c(Cl)cc1Cl`, the outcome in test [1] and in test [2] was inactive. Moreover, the Potency result in test [3] and in test [4] was “inactive” throughout.
For `C=CC(=O)NCNC(=O)C=C`, the result in test [1] and in test [2] was inactive. In addition, the Potency result in test [3] and in test [4] was “inactive” throughout.
Regarding `Nc1ccc(Cl)cc1`, the result in test [1] and in test [2] was inactive. For the same compound, the Potency entry in test [3] and in test [4] was “inactive” throughout.
Turning to `CC(C)(C)NC[C@H](O)c1ccc(O)cc1Cl`, the outcome in test [1] and in test [2] was inactive. For the same compound, the Potency result in test [3] and in test [4] was “inactive” each time.
Take `O=C(O)COc1ccccc1`: the result in test [1] and in test [2] was inactive. The Potency entry in test [3] and in test [4] was “inactive” in each case.
`CCC(=O)O[C@@H]1C=C2CCC3C(CCC4(C)C3CC[C@@H]4OC(=O)CC)C2CC1` (stereo not given in full): the outcome in test [1] and in test [2] was inactive. Further, the Potency entry in test [3] and in test [4] was “inactive” each time.
Regarding `CC1(C)CC/C(=C/c2ccc(Cl)cc2)C1(O)Cn1cncn1` (stereo not given), the result in test [1] and in test [2] was inactive. In addition, the Potency result in test [3] and in test [4] was “inactive” in each case.
As for `Nc1ccc(Sc2ccc(N)cc2)cc1`, the outcome in test [1] and in test [2] was inactive. In addition, the Potency entry in test [3] is “inactive”.
On to `CC(O)CN1CCN(CC(=O)[O-])CCN(CC(=O)[O-])CCN(CC(=O)[O-])CC1.[Gd+3]` (stereo not given), for which the result in test [1] and in test [2] was inactive. Besides, the Potency result in test [3] is “inactive”.
As for `CC(C)NCC(O)c1ccc([N+](=O)[O-])cc1` (stereo not given), the outcome in test [1] and in test [2] was inactive. The Potency entry in test [3] was “inactive”.
For the compound `COCCOCCO`, the outcome in test [1] and in test [2] was inactive. Also, the Potency result in test [3] and in test [4] was “inactive” throughout.
`OCCCBr`: the outcome in test [1] and in test [2] was inactive. For the same compound, the Potency result in test [3] is “inactive”.
For `O=S(=O)(c1ccc(Cl)cc1)c1ccc(Cl)cc1`, the outcome in test [1] and in test [2] was inactive. Also, the Potency entry in test [3] and in test [4] was “inactive” in each case.
Take `CCOP(=O)(NC(C)C)Oc1ccc(SC)c(C)c1` (stereo not given): the result in test [1] and in test [2] was inactive. The Potency entry in test [3] and in test [4] was “inactive” in each case.
`Nc1c(Cl)c(Cl)c(Cl)c(Cl)c1Cl`: the outcome in test [1] and in test [2] was inactive. The Potency result in test [3] and in test [4] was “inactive” in each case.
Take `CN[C@@H](C)[C@H](O)c1ccccc1`: the result in test [1] and in test [2] was inactive. Besides, the Potency entry in test [3] and in test [4] was “inactive” in each case.
On to `CC1=C(C(=O)O)N2C(=O)[C@@H](N)[C@H]2SC1`, for which the result in test [1] and in test [2] was inactive. The Potency entry in test [3] is “inactive”.
On to `Nc1ccc([N+](=O)[O-])cc1`, for which the result in test [1] and in test [2] was inactive. The Potency entry in test [3] and in test [4] was “inactive” each time.
Turning to `O=[N+]([O-])c1cc([N+](=O)[O-])c2ccccc2c1`, the outcome in test [1] and in test [2] was inactive. In addition, the Potency entry in test [3] and in test [4] was “inactive” in each case.
Take `O=[N+]([O-])c1c2ccccc2cc2ccccc12`: the result in test [1] and in test [2] was inactive. In addition, the Potency entry in test [4] was “inactive”.
In the case of `CO/C=C(/C(=O)OC)c1ccccc1Oc1cc(Oc2ccccc2C#N)ncn1`, the AC50 in test [1] was 31.6 µM (active). Also, in test [3], the Potency entry was “inactive”.
For the compound `COC(C)(C)CCCC(C)C/C=C/C(C)=C/C(=O)OC(C)C` (stereo not given), the result in test [1] and in test [2] was inactive. For the same compound, the Potency result in test [4] is “inactive”.
Consider `NC(CO)(CO)CCc1ccc(Sc2cccc(OCc3ccccc3)c2)cc1Cl`, for which, in test [5], the Potency is 23.5 µM (active).
Still for that read-out and setting: as for `CC(=O)c1c(C)c2cnc(Nc3ccc(N4CCNCC4)cn3)nc2n(C2CCCC2)c1=O`, the figure is 16.6 µM (active).

(Values after PubChem BioAssay (NCATS).)
